In all, about 48,000 compounds went through this assay and about 13,000 (27%) showed an effect of 50% or more. The list shows a part of the results.
System: Wolbachia pipientis
Assay: Anti-Wolbachia Cell-Based Screen
Format: functional
Set-up: scale not given: in the data most compounds retested in dose-response had high values
Conditions: 5 µM

Compound | Percent Effect
OC1(CN2CCCCC2)CCN(c2cc(C(F)(F)F)ccn2)C1 (centres undefined) | 106.3%
CCNC(=O)[C@@H]1C[C@H](N)CN1Cc1ccc(-c2cc[nH]n2)o1 | 2.507%
O=C(NC[C@H]1OC[C@@H](NC(=O)c2ccccc2)[C@@H]1O)c1ccncc1 | -2.654%
CCOCc1cccc(S(=O)(=O)N2CCSCC2)c1 | 5.017%
Cc1[nH]nc2ncc(C(=O)N3CCN(CC(O)C(C)(C)C)CC3)cc12 (centres undefined) | -16.51%
O=C(NCc1ccc(F)cc1)NCC(O)(c1ccco1)C1CC1 (centres undefined) | -0.2956%
CCCN1CCCn2c(nc(CNC(=O)N3CCCC3)cc2=O)C1.O=C(O)C(F)(F)F | 1.555%
COc1ccccc1-c1cc(NC(=O)COCC2CC2)[nH]n1 | 4.73%
OCCCN1CCc2onc(C(c3ccccc3)c3ccccc3)c2C1 | 6.435%
CC(C)c1cc(NC(=O)CNC2CCCN(c3cccnn3)C2)on1 (centres undefined) | 100.2%
CCS(=O)(=O)CC(C)N(C)C(=O)NCCc1cccc(F)c1F (centres undefined) | -8.987%
CC[C@@H]1N(Cc2ccc(F)cc2)CCC[C@]12CCC(=O)N2CCOC.O=C(O)C(F)(F)F | 105%
CCc1nnc(CNC(=O)CCCN2CCCCC2)s1 | -1.719%
COc1ncccc1CNC(=O)c1cc(F)cc(Br)c1 | 12.35%
CC(=O)c1c(C)nn(CC(=O)N2Cc3cnc(C(C)(C)C)nc3C2)c1C | -8.133%
O=C(Cc1ccc(F)cc1)NS(=O)(=O)c1ccc(F)c(F)c1 | -8.123%
Cc1[nH]c2ccccc2c1-c1ccnc(N[C@H](CO)CC(C)C)n1 | 64.61%
O=C(c1cn2cc(Cl)cnc2n1)N1CCOCC(O)(CN2CCCC2)C1 (centres undefined) | -2.711%
Cc1ccc(-c2cc(-c3nc(CN4CCN(C)CC4)no3)[nH]n2)s1 | -11.14%
O=C(CN1CCOC(Cn2cccn2)C1)Nc1nncs1 (centres undefined) | -3.509%
CC(C(=O)N1CCCCC1)n1nc(-c2cccs2)cc(N)c1=O (centres undefined) | 96.7%
CCc1nc(C)cn1C(=O)Nc1ccc(C)cc1 | 109.3%
CCc1n[nH]c(C2CN(C(=O)c3ccnc(C4CC4)n3)CCO2)n1 (centres undefined) | 101.3%
O=C1CNc2ncnc(Nc3cccc(Cn4cccn4)c3)c2N1 | 129.6%
Cc1cc(CN2CCN(C(=O)CCc3cccc(F)c3F)CC2)on1 | -11.44%
CC(C)(C)c1noc(CNc2ccccc2N2CCC(O)CC2)n1 | -3.978%
CCC(CC)c1cc(CNC(=O)N2CCOC(C)C2)on1 (centres undefined) | 0.178%
COc1ccc(CNC(=O)Nc2ccc(S(=O)(=O)C(F)F)cc2)cc1 | 6.35%
CCc1nnc(CN2CCN(C(=O)c3cc4ccccc4[nH]3)CC2)o1 | 0.1099%

Reference: ChEMBL document CHEMBL3988442, “University of Dundee, Small-Polar-MMV Screening Library” (2021)
